# From PubChem BioAssay (NCATS)
# Results filed as inconclusive are left out. Values without a mark were called inactive. The call rests on the fitted dose curve; in most records, active means well fitted inhibition curve with a large enough effect; inconclusive means small, poorly fitted or top-dose-only effect; inactive means flat fitted curve, though single readings scatter.
# Target: Calcium and integrin-binding protein 1 (Homo sapiens) (UniProt Q99828)
# Assay: Primary qHTS for Identification of Calcium Integrin Binding Protein 1 (CIB1) Competitor (AID 1508620);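 further: GST tagged CIB1 binding a fluorescein labelled alphaIIb integrin peptide tracer; top concentration of the series differs between compounds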
# Settings: CIB1-GST / FITC-alphaIIb peptide fluorescence polarization; series mostly up to 114 µM; activity change, negative = inhibition: at the top concentration
# How it was run: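 CIB1-GST (1 uM final) and compound incubated 15 min at room temperature before adding FITC-alphaIIb peptide tracer (100 nM final). Competition for binding read by fluorescence polarization (ex 480, em 540) after another 15 min at room temperature.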
# On the % scale 0 is the no-effect control and ±100 the full control effect.
# Calcium and integrin-binding protein 1 (Homo sapiens), sequence (Q99828 whole entry, looked up): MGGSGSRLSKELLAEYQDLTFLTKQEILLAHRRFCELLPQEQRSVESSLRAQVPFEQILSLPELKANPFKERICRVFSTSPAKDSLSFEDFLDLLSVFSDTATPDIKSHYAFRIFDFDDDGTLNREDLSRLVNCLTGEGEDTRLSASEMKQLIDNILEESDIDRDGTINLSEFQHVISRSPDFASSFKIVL
row,Compound,"activity change, negative = inhibition"
1,O=C(O)COCCN1CCN([C@H](c2ccccc2)c2ccc(Cl)cc2)CC1,-7.68%
2,COc1ccc([C@@]2(O)c3c(ccc(CC=C(C)C)c3O)NC(=O)[C@@H]2OC)cc1,0.567% [at 57.7 µM]
3,C=C1CCC2C(C)(C)CCC[C@]2(C)[C@H]1C/C=C(\CO)C(=O)C(=O)O (stereo partly drawn),-0.419% [at 57.7 µM]
4,CC(=O)O[C@H]1C[C@@]2(C)[C@@H](CC[C@H]3[C@@]4(C)C=CC(=O)[C@@H](C)[C@@H]4[C@H](O)C(=O)[C@@]32C)/C1=C(/CCC=C(C)C)C(=O)O,2.46% [at 57.7 µM]
5,C[C@H](Oc1ccc(S(C)(=O)=O)cc1C(=O)N1CCN(c2ncc(C(F)(F)F)cc2F)CC1)C(F)(F)F,-3.25%
6,COC1/C=C/C(C)(O)C(SCC(N)C(=O)O)CC(=O)OC(C)C(C)CC/C=C/1C (stereo not drawn),-5.29% [at 57.7 µM]
7,N#C[C@@H]1CCCN1C(=O)CNC12CC3CC(CC(O)(C3)C1)C2,3.45%
8,CC(C)c1cc2c(c(O)c1O)[C@@]13CCCC(C)(C)[C@@H]1[C@H](OC3=O)C2=O,-13.8% [at 57.7 µM]
9,CC(C)[N+]1(C)C2CCC1CC(OC(=O)C(CO)c1ccccc1)C2 (stereo not drawn),3.86%
10,Fc1ccc2nc(CCC#Cc3ccccn3)cn2c1,0.273%
11,CC(=O)O[C@@H]1[C@H](O)[C@@H](O[C@@H]2O[C@@H](C)[C@H](O[C@@H]3OC[C@@H](O)[C@H](O[C@@H]4OC[C@@H](O)[C@H](O)[C@H]4O)[C@H]3O)[C@@H](O[C@@H]3O[C@H](CO)[C@@H](O)[C@H](O)[C@H]3O)[C@H]2O)[C@H](OC(=O)[C@]23CCC(C)(C)C[C@H]2C2=CCC4[C@@]5(C)CC[C@H](O[C@@H]6O[C@H](C(=O)O)[C@@H](O)[C@H](O[C@@H]7OC[C@@H](O)[C@H](O)[C@H]7O)[C@H]6O[C@@H]6O[C@H](CO)[C@H](O)[C@H](O)[C@H]6O)[C@@](C)(C=O)C5CC[C@@]4(C)[C@]2(C)CC3)O[C@@H]1C (stereo partly drawn),-6.59% [at 12.4 µM]
12,CC(=O)OC1C(O)CC2(C)C(CCC(C)C23Cc2c(O)cc(CO)c(C=O)c2O3)C1(C)C (stereo not drawn),-17.5% [at 57.7 µM]
13,C=C1C(=O)OC2C1C(O)CC1(C)C(O)CCC(C=O)C21 (stereo not drawn),-3.45%
14,O=C(Nc1ccccc1-c1cn2c(CN3CCNCC3)csc2n1)c1ccc2ccccc2n1,-6.04%
15,C[C@@H]1O[C@@H](O[C@H]2[C@H](OC(=O)[C@]34CCC(C)(C)C[C@H]3C3=CCC5[C@@]6(C)C[C@H](O)[C@H](O[C@@H]7O[C@H](CO)[C@@H](O[C@H]8OC[C@](O)(CO)[C@H]8O)[C@H](O)[C@H]7O)[C@@](C)(CO)C6[C@H](O)C[C@@]5(C)[C@]3(C)C[C@H]4O)OC[C@H](O)[C@@H]2O)[C@H](O)[C@H](O)[C@H]1O[C@@H]1OC[C@@H](O)[C@H](O[C@@H]2OC[C@](O)(CO)[C@H]2O)[C@H]1O (stereo partly drawn),-2.92% [at 12.4 µM]
16,COc1nc2sc(C(=O)NC3CC3)c(N)c2c(C)c1Cl,-7.8%
17,COc1ccc(C2COc3cc(O)ccc3C2)c(O)c1 (stereo not drawn),-1.92%
18,COc1ccc2c(OC)c3ccoc3nc2c1OC,0.975%
19,CC1(C)CCCC2(C)C1CC(=O)C13CC(CCC12)C(O)(CO)C3 (stereo not drawn),1.17% [at 57.7 µM]

row,Compound,"activity change, negative = inhibition"
1,C/C1=C\C[C@]2(C)C(=O)C(O)=C([C@H](C)CO)[C@H]2C/C=C(\C)[C@@H](O)CC/C(C)=C/CC1,0.773% [at 57.7 µM]
2,CC(=O)O[C@@H]1CC(C)=C2[C@H]1[C@H](C)CC[C@H]2/C=C(\C)C(=O)O,1.84%
3,COC(=O)[C@H](O)[C@H]1C(C)(C)[C@H](OC(=O)C(C)C)[C@@]2(O)C(=O)[C@]1(C)C1CC[C@]3(C)C(CC(=O)O[C@H]3c3ccoc3)[C@]13O[C@@H]32 (stereo partly drawn),4.66% [at 30.2 µM]
4,Cc1ccc(F)cc1C(=O)Nc1ccc(C(=O)N2Cc3cccn3Cc3ccccc32)c(Cl)c1,1.73%
5,C=C1[C@H](OC(C)=O)[C@H]2[C@@H](OC(C)=O)[C@](C)(OC(C)=O)C[C@]2(OC(C)=O)C(=O)[C@H](C)/C=C/C(C)(C)C(=O)[C@H](OC(=O)C(C)C)[C@H]1OC(C)=O,-1.23% [at 30.2 µM]
6,CCc1ccc(Cc2ccc3c(c2)[C@]2(OC3)O[C@H](CO)[C@@H](O)[C@H](O)[C@H]2O)cc1,1.38%
7,COC(=O)C1=CO[C@@H](O)C2C(CO)=CCC12 (stereo partly drawn),4.27%
8,COc1ccc([C@@]2(O)c3c(ccc4c3OC(C)(CCC=C(C)C)C=C4)NC(=O)[C@@H]2OC)cc1 (stereo partly drawn),-1.13% [at 57.7 µM]
9,C=CC(C)(O)CC/C=C(\C)C(=O)OC1C(O)C(CO)OC(OC(=O)C23CCC(C)(C)CC2C2=CCC4C5(C)CCC(OC6OC(COC7OCC(OC(C)=O)C(O)C7OC7OC(COC(C)=O)C(O)C(O)C7O)C(O)C(O)C6O)C(C)(C)C5CCC4(C)C2(C)C(O)C3O)C1OC1OCC(OC2OCC(O)C(OC3OCC(O)C(O)C3O)C2O)C(O)C1O (stereo not drawn),3.39% [at 12.4 µM]
10,CC(=O)O[C@H]1CC[C@H](C)[C@@]2(C)[C@H](OC(C)=O)c3c(C)coc3C(=O)[C@H]12,0.885% [at 57.7 µM]
11,Cn1nnc(-c2ccc(-c3ccc(N4C[C@H](COP(=O)(O)O)OC4=O)cc3F)cn2)n1,-2.9%
12,CC(=O)OC1/C(C)=C/C(=O)C(OC(C)=O)C(C)(C)/C=C/C(C)C(=O)C2(OC(C)=O)CC(C)C(OC(=O)c3ccccc3)C12 (stereo not drawn),3.93% [at 30.2 µM]
13,OC/C=C/c1ccc(O[C@@H]2O[C@H](CO)[C@@H](O)[C@H](O)[C@H]2O)cc1,5.47% [at 57.7 µM]
14,C/C=C/C=C/C(O)=C1\C(=O)[C@]2(C)C3C(C(=O)CC/C=C/C)=C(O)C4(C)C1[C@]1(C)O[C@@]4(O)[C@@]3(C)O[C@@]12O,-0.588% [at 57.7 µM]
15,COc1c(/C=C/C(C)(C)O)ccc2c1C(=O)OCc1cc(C)cc(O)c1O2,-3.4% [at 57.7 µM]
16,CC(=O)c1cc(C(=O)N[C@@H](C)Cn2ccc(-c3ccc(C#N)c(Cl)c3)n2)[nH]n1,-4.99%
17,CC(=O)O[C@@H]1c2c3c(cc(O)c2C(=O)O[C@@H]1C)O[C@@]1(C)[C@@H](O)C[C@H]2C(C)(C)C(=O)C=C[C@]2(C)[C@@H]1C3,1.49% [at 57.7 µM]
18,C=C1CC[C@H]2[C@@](C)(CCC(O)[C@@]2(C)CO)[C@@H]1CCC1=CCOC1=O (stereo partly drawn),-4.52% [at 57.7 µM]
19,Cc1c(F)cc(C(=O)NC2CC2)cc1-c1c(F)cn2c(C(C)(C)C)nnc2c1F,-4.24%
